In PubChem BioAssay (EPA / NIEHS):
The source made the active and inactive calls. Rule for the calls: active = hit-call score of the fitted dose curve at least 0.9, where 1 is the maximum; inactive = score below 0.9.

Assay: APR_HepG2_CellCycleArrest_72hr: Apredica 72-hour HepG2 Assay for Cell Cycle Arrest (AID 2282914)
Conditions: high-content imaging, actives raise or lower the signal
Description: APR_HepG2_72hr is a cell-based, multiplexed-readout assay that uses HepG2, a human liver cell line, with measurements taken at 72 hours after chemical dosing in a 384-well plate.APR_HepG2_CellCycleArrest_72hr is one of 10 assay component(s) measured or calculated from the APR_HepG2_72hr assay. It is designed to make measurements of cell phenotype, a form of morphology reporter, as detected with fluorescence intensity signals by HCS Fluorescent Imaging technology.Data from the assay component APR_HepG2_CellCycleArrest_72hr was analyzed into 1 assay endpoint. This assay endpoint, APR_HepG2_CellCycleArrest_72hr, was analyzed with bidirectional fitting relative to DMSO as the negative control and baseline of activity. Using a type of morphology reporter, measures of all nuclear dna for gain or loss-of-signal activity can be used to understand the signaling at the pathway-level as they relate to the gene . Furthermore, this assay endpoint can be referred to as a primary readout, because this assay has produced multiple assay endpoints where this one serves a signaling function. To generalize the intended target to other relatable targets, this assay endpoint is annotated to the cell cycle intended target family, where the subfamily is arrest.
Cells were treated with dimethyl sulfoxide (DMSO) as a solvent control at a final concentration of 0.5% v/v or with compounds in DMSO with a resulting final DMSO concentration of 0.5% v/v. Compound treatment was done at concentrations of 0.39, 0.78, 1.56, 3.12, 6.24, 12.5, 25, 50, 100, and 200 uM in duplicate on each plate. Cells were treated with compounds for 1, 24, or 72 hr. Carbonyl […] m-chloro-phenylhydrazone (CCCP) and taxol were used as positive controls for mitochondrial function and cytoskeletal stability, respectively; DMSO served as the negative control for this experiment. Cells were fixed by the direct addition of 50 uL formaldehyde in Hank's Balanced Salt Solution (HBSS) to a final concentration of 3.7%. After incubation in the fixation medium for 30 min at room temperature (293-298 K), cells were rinsed twice with HBSS and treated with cell permeabilization buffer (16 uL of 0.5% Triton X-100) for 10 min at room temperature (293-298 K) before labeling. For mitochondrial membrane potential and mitochondrial measurements, pre-fixed cells were incubated with 50 uL of MitoTracker Red CMXRos (Invitrogen) at a concentration of 250 nM for 30 min before fixation. In the remaining cases, post-fixed cells were labeled by incubation with a multiplexed mixture of primary antibodies in HBSS for 60 min at room temperature (293-298 K) to detect immunoreactivity of c-Jun (1:500), phospho-histone H3 (1:100), phospho-histone H2A.x (1:200), p53 (1:400), alpha-tubulin (1:200) and Hoechst 33342 (2 ug/mL). Cells were labeled for multiplexed imaging on two separate plates: a) Hoechst 33342, MitoTracker Red, phospho-histone H3, and alpha-tubulin, and b) Hoechst 33342, phospho-histone H2A.x, and c-Jun. A final rinse with HBSS (50 uL) was performed before analysis. The primary and secondary antibodies for the proteins were phospho-histone H3 (rabbit anti-phospho-histone H3 and FITC-donkey anti-rabbit IgG), phospho-histone H2A.x (mouse anti-phospho-histone H2A.x and FITC-donkey anti-mouse IgG), c-Jun (rabbit anti-phospho-c-Jun and Cy3-donkey anti-rabbit IgG), p53 (sheep anti-p53 and Cy5-donkey anti-sheep IgG), alpha-tubulin (mouse anti-alpha-tubulin and Cy5-donkey anti-mouse IgG). These antibodies are available as the CellCiphr HepG2 assay kit (Millipore).Digital images of each well were captured using a Cellomics ArrayScan VTI (Thermo Scientific Cellomics) (0.8 NA objective, 0.63x optical coupler, and XF-93 filter set) at 20x magnification. The images were acquired using the autofocus feature of the ArrayScan instrument, which entails the following steps. First, the camera focuses on channel 1 (Hoechst 33342), where nuclei are identified. Second, a Z offset of 1 um is used for capturing mitochondria (MitoTracker Red). […]

Compound	outcome	AC50
O=C(O)c1cccc(C(=O)O)c1	inactive	–
c1ccc2c(c1)-c1cccc3c1c-2cc1ccccc13	–	2.38 µM (active)
CCCCCOC(C)=O	inactive	–
CC(=O)c1ccccc1	inactive	–
CCCCC(CC)C(=O)OCCOCCOCCOC(=O)C(CC)CCCC (stereo not given)	–	79.2 µM (active)
CCc1cccc(CC)c1N	inactive	–
Cc1nc(-c2ccccn2)ncc1C(=O)Nn1cc(C)c2cc(F)ccc21	–	162 µM (active)
CCCCCCCCCC	inactive	–
O=c1[nH]cnc2c1ncn2[C@H]1CC[C@@H](CO)O1	inactive	–
O=C(O)[C@H](O)[C@@H](O)C(=O)O	inactive	–
NC(=O)NN=Cc1ccc([N+](=O)[O-])o1	–	56.7 µM (active)
CC(C)C(=O)Nc1ccc([N+](=O)[O-])c(C(F)(F)F)c1	–	34.9 µM (active)
Cc1ncc([C@@H](CCCCCCc2ccc3c(n2)NCCC3)CC(=O)O)cn1	inactive	–
COS(C)(=O)=O	inactive	–
CCCCCCCCCCCCCCCCOS(=O)(=O)O	inactive	–
NC(=O)N1c2ccccc2C=Cc2ccccc21	inactive	–
Cn1cc[nH]c1=S	inactive	–
CC1(C)C(=O)N(Cl)C(=O)N1Cl	inactive	–
c1ccc(C(O[C@@H]2CCCN(CCc3ccc4c(c3)OCO4)C2)c2ccccc2)cc1	inactive	–
OC(CCl)CCl	inactive	–

Compound	outcome	AC50
O=C(O)c1cccc(C[C@@H]2COc3ccc(OCc4nc5cc(F)ccc5s4)cc3[C@@H]2O)c1	–	64 µM (active)
CCCCN1C(=O)[C@@H]([C@H](O)C2CCCCC2)NC(=O)C12CCN(Cc1ccc(Oc3ccc(C(=O)O)cc3)cc1)CC2	inactive	–
CCCCCCCCN(C)C	inactive	–
O=S(=O)(O)c1ccc(N=Nc2c(O)ccc3cc(S(=O)(=O)O)ccc23)cc1	inactive	–
CCc1ccc(O)c(C(C)(C)C)c1	inactive	–
CCCCCCCCCCCCCCO	–	100 µM (active)
C[C@@H](Oc1ccc(CNC(=O)c2cccnc2Oc2ccc3c(c2)OCO3)c(F)c1)C(=O)O	inactive	–
CC(C)CC(C)O (stereo not given)	inactive	–
c1ccc2ncccc2c1	inactive	–
COc1cc2c(c(OC)c1OC)-c1ccc(OC)c(=O)cc1[C@@H](NC(C)=O)CC2	–	0.0732 µM (active)
CNC(C)=O	inactive	–
CCCc1ccccc1	inactive	–
OCC(CO)(CO)CO	inactive	–
O=C(O)c1ccc2c(c1)nc(C(=O)NC1CCN(C3CC3)CC1)n2Cc1cc(-c2ccc(Cl)s2)on1	inactive	–
NNC(=O)c1ccncc1	inactive	–
Cc1nccn1-c1ccc(Sc2cccc(C3(C(N)=O)CCOCC3)c2)cc1	–	5.05 µM (active)
CCN(CC)C(=S)SSC(=S)N(CC)CC	–	3.04 µM (active)
NC(=O)N(O)[C@@H]1COc2cc(OCc3ccccc3)ccc21	inactive	–
C=CN1CCCC1=O	inactive	–
CCCC(CCC)C(=O)O	inactive	–
